Set-up in all cases: scale not given: direction of the effect not stated beside the values
Test [1] addresses Protein translocase subunit SecA (Escherichia coli (strain K12)) (UniProt P10408). Kind of test: Assay to Identify E. coli SecA ATPase Inhibitors. It is filed as functional. Particulars: 30 µM.
For test [2], the target named is T1, Ubiquitin-activating enzyme e1, putative (Leishmania donovani (strain BPK282A1)) (UniProt E9BSI1).
T1 sequence (whole entry): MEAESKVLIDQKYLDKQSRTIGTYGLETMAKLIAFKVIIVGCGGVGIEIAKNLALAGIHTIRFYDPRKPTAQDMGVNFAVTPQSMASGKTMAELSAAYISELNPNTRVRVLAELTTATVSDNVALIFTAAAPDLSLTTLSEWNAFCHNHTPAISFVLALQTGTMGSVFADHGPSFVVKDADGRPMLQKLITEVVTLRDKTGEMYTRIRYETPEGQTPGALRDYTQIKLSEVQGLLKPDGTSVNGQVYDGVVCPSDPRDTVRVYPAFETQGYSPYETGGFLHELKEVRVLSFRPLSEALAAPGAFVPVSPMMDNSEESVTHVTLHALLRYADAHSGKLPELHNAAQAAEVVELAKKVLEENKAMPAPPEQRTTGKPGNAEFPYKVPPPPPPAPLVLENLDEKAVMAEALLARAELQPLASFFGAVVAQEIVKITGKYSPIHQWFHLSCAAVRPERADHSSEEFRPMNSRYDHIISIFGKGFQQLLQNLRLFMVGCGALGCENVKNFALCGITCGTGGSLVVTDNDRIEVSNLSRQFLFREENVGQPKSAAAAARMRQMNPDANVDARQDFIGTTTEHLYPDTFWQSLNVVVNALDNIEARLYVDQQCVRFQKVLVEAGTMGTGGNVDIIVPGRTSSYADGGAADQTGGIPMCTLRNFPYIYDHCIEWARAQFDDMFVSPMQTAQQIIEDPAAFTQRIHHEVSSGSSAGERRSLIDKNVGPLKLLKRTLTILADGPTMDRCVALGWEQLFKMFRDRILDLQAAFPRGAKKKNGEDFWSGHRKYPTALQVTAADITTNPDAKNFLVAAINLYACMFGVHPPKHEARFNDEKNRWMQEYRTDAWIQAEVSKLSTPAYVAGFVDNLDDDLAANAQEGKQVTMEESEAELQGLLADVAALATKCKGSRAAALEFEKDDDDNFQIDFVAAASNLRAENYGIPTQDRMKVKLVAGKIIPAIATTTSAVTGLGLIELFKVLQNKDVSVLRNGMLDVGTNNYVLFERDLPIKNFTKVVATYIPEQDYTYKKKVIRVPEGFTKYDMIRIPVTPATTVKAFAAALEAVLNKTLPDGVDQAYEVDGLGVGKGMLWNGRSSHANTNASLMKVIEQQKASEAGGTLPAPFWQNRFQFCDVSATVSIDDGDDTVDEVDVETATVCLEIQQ
Kind of test: Leishmania donovani Ubiquitin Activating Enzyme (LdE1). It is filed as functional. Particulars: 30 µM.

Test [3] concerns the target Sialic acid-binding Ig-like lectin 9 (Homo sapiens) (UniProt Q9Y336). Kind of test: Hs-Siglec9 ALPHAscreen SOP 20170721. Particulars: 10 µM. (In general: Alpha assays give light when donor and acceptor beads are brought close together.)
Test [4] concerns Trypanosoma cruzi. The test can be described thus: Trypanosoma cruzi phosphomannomutase and mannose-1-phosphate guanylyltransferase assay. It is filed as functional. Particulars: 10 µM.
Test [5] has as its target T2, Arginase-2, mitochondrial (Homo sapiens) (UniProt P78540).
T2 sequence (whole entry): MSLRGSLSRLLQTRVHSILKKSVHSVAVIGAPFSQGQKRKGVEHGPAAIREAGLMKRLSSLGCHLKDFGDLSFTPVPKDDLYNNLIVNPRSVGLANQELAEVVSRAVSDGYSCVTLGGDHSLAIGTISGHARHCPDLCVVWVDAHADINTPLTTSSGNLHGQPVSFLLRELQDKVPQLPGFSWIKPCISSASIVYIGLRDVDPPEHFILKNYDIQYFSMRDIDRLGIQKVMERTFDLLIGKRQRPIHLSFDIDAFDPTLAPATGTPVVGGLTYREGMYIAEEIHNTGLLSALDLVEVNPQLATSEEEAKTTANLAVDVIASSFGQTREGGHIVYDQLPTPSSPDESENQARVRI
The test can be described thus: in vitro enzyme assay to detect the production of urea directly proportional to the activity of Arginase II. Further: in the data most compounds retested in dose-response had high values. It is filed as functional. Particulars: 33.3 µM.

The target of test [6] is T3, Proteasome subunit beta (Trypanosoma cruzi) (UniProt O96673).
T3 sequence (whole entry): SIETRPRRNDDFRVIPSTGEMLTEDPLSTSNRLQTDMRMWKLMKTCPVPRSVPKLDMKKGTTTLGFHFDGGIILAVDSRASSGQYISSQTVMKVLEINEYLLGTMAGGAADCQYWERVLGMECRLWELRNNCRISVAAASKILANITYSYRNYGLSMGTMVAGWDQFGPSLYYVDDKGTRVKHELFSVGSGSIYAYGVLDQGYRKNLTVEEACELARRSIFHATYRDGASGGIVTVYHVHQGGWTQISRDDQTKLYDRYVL
The test can be described thus: Trypanosoma cruzi proteasome chymotrypsin-like activity (TcProtChymo) assay. Further: in the data most compounds retested in dose-response had high values. It is filed as functional. Particulars: 9.37 µM.

Test [7] is filed under the species Homo sapiens. Kind of test: To identify inhibition of the IFN signalling (Jak-Stat) pathway via expression of an eGFP reporter gene under the control of an IFN-stimulated response element (ISRE) containing MxA promoter. It is filed as functional. Particulars: 30 µM. (In a reporter assay the amount or activity of a reporter protein is the signal.)
In test [8] the target is T4, Tyrosyl-tRNA synthetase, putative (Trypanosoma cruzi (strain CL Brener)) (UniProt Q4DSP6).
T4 sequence (whole entry): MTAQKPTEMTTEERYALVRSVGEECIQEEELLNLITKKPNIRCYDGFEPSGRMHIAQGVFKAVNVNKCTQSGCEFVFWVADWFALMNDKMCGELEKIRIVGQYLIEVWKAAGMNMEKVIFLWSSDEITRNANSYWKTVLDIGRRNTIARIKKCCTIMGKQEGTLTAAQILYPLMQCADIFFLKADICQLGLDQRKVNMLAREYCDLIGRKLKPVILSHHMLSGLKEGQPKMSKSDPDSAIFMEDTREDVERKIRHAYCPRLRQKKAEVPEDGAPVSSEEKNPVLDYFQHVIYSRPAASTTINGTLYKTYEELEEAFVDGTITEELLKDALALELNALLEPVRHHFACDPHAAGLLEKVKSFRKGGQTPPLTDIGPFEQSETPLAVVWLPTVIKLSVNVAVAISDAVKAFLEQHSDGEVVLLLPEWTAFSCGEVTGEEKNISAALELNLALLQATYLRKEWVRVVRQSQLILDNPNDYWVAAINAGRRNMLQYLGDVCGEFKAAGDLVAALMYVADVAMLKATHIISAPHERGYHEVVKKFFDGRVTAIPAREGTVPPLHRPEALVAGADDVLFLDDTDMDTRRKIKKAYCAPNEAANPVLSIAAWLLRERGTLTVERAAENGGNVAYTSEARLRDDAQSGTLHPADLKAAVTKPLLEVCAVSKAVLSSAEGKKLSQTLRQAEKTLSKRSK
Kind of test: Trypanosoma cruzi tyrosyl tRNA synthetase (TcYRS) _High Tyrosine SOP. Further: in the data most compounds retested in dose-response had high values. It is filed as functional. Particulars: 30 µM.

For test [9], the target named is T4, Tyrosyl-tRNA synthetase, putative (Trypanosoma cruzi (strain CL Brener)). Kind of test: Trypanosoma cruzi tyrosyl tRNA synthetase (TcYRS) SOP. It is filed as functional. Particulars: 30 µM.
Test [10] concerns the target Chromo domain-containing protein 1 (Saccharomyces cerevisiae (strain ATCC 204508 / S288c) (Baker's yeast)) (UniProt P32657). Kind of test: ScCHD-1 Enzyme Inhibition Assay. Further: in the data most compounds retested in dose-response had high values. It is filed as functional. Particulars: 30 µM.

For some assays here: Potency and affinity values are given separately.

The results in this text go back to ChEMBL document CHEMBL3988442, “University of Dundee, Small-Polar-MMV Screening Library” (2021).

Protein translocase subunit SecA (Escherichia coli (strain K12)), sequence (P10408 whole entry): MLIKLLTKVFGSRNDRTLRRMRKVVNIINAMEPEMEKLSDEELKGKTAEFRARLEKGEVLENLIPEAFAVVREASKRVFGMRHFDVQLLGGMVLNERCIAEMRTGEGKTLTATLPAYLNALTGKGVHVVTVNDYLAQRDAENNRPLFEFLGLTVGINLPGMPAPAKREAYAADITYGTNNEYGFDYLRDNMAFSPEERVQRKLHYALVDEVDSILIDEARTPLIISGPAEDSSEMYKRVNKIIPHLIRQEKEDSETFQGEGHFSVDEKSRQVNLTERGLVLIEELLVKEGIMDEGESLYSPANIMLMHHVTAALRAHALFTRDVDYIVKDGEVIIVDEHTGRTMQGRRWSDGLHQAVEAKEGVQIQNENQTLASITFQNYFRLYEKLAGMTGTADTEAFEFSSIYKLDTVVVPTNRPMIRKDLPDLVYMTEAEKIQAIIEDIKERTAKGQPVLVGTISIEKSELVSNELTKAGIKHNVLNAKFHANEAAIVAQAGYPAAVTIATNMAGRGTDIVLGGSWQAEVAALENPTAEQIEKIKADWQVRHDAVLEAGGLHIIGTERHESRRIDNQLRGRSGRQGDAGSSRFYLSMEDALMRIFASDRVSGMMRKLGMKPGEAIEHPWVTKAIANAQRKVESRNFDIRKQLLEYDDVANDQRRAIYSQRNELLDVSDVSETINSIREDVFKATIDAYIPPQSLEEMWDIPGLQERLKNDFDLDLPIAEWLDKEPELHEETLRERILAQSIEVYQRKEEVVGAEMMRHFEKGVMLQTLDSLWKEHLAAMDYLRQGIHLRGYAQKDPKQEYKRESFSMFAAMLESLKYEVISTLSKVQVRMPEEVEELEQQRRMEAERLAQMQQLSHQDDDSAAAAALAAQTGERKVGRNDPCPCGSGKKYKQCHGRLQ
Chromo domain-containing protein 1 (Saccharomyces cerevisiae (strain ATCC 204508 / S288c) (Baker's yeast)), sequence (P32657 whole entry, the tested form may be a part): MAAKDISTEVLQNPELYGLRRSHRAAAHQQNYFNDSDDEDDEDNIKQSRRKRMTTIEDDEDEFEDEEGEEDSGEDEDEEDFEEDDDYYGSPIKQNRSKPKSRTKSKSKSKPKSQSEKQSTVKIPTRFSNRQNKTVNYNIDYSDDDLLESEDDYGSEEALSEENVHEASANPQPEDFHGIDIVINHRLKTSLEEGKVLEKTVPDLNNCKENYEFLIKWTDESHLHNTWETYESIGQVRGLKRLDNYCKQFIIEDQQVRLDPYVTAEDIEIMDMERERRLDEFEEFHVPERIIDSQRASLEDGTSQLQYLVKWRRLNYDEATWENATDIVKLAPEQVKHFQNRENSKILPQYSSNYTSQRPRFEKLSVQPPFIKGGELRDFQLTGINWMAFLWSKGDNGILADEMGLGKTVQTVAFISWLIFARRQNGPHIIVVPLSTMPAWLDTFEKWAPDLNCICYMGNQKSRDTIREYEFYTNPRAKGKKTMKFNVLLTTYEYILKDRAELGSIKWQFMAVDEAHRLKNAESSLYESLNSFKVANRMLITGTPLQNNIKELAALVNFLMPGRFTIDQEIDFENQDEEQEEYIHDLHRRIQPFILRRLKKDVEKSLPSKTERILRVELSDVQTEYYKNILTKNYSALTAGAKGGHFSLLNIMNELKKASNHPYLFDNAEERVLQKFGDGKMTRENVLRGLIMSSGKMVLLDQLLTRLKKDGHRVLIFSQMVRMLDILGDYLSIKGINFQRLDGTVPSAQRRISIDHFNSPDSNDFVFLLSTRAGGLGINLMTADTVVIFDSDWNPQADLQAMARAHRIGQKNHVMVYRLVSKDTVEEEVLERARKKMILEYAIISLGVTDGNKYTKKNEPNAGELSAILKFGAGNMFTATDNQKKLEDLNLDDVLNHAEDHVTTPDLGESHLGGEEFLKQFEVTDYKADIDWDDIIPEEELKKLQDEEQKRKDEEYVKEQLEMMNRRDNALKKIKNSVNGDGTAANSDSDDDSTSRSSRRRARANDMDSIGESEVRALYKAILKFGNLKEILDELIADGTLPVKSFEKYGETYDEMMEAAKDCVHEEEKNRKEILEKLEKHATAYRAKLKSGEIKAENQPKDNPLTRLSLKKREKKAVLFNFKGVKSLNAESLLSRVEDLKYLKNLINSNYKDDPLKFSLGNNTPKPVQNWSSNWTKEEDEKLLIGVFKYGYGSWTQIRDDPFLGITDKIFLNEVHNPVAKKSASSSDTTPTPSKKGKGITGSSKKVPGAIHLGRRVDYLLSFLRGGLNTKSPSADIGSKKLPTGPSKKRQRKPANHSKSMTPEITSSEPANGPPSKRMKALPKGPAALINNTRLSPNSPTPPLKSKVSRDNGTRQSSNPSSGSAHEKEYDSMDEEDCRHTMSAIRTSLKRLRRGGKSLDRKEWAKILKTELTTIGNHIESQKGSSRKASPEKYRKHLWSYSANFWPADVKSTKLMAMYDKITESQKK
Sialic acid-binding Ig-like lectin 9 (Homo sapiens), sequence (Q9Y336 whole entry): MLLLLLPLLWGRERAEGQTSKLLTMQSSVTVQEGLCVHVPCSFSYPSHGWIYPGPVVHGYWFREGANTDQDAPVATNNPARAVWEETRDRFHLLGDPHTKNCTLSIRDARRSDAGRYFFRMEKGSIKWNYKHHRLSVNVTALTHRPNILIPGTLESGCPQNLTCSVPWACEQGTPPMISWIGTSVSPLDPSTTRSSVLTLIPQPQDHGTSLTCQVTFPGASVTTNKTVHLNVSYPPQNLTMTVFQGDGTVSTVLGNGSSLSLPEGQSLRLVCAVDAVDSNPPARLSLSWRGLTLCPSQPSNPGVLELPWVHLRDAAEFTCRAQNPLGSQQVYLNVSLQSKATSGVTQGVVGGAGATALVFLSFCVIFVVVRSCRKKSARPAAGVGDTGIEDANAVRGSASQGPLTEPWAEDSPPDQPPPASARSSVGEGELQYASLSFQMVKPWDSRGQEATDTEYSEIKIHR

As for `COC(=O)Cn1c(=O)nc2n1C(=O)N(c1ccccc1)C2`, the Percent Effect in test [1] was -4.54%; in [2], 5.41%; in test [3] it was -1.57%; in [4], -7.27%; in [5], 5.94%; in [6], 9.76%. Also, the Percent Effect in test [7] was 17%; in test [8], 3.72%; in test [9], 9.76%; in test [10] it was -2.64%.

For `Cc1ccc(C(=O)N2CCC3(CC2)CC(N2CCCC2)C3)cc1`, the Percent Effect in test [1] was -4.52%; in test [2], 11.7%; in [3], 1.16%; in test [4], -0.75%; in test [5], 1.83%; in [6], 7.12%. The Percent Effect is -12.1% in test [7], 8.7% in test [8], 12.5% in [9] and -4.42% in test [10].

Take `O=C(NCc1nn(-c2ccccc2)c2c1CCC2)NC1CC1`: the Percent Effect in [1] is -4.01%; in [2], 2.56%; in [3] it was 9.31%; in test [4], 0.469%; in test [5], 2.05%; in test [6] it was 2.65%. Further, the Percent Effect in [7] was -3.46%; in test [8] it was 1.44%; in test [9] it was 8.43%; in [10], -1.68%.

Regarding `CC1CCN(C(=O)c2cccc3ncccc23)CC1`, the Percent Effect is -2.07% in test [1]; -5.33% in test [2]; 1.04% in test [3]; -1.21% in test [4]; -1.33% in test [5]; 3.48% in [6]. In addition, the Percent Effect in test [7] turned out to be 19%; in test [8], 4.74%; in test [9], 7.69%; in test [10], 1.83%.

Take `O=C1CC(c2ccsc2)c2sc(C(=O)O)c(-c3ccccc3)c2N1` (stereo not given): the Percent Effect was -4.21% in test [1]; 8.11% in test [2]; 8.19% in [3]; 5.92% in test [4]; 21.3% in [5]; 21.9% in test [6]. The Percent Effect in [7] turned out to be 11.7%; in [8] it was 4.79%; in [9], 12.2%; in test [10], 33.2%.

In the case of `Cc1[nH]ccc1C(=O)N1CCCC(c2nccn2Cc2cscn2)C1` (stereo not given), the Percent Effect was -7.46% in [1]; -5.41% in test [2]; 27.9% in test [3]; 9.99% in test [4]; 57% in test [5]; 15.2% in test [6]. Also, the Percent Effect is 8.11% in test [7], 7.98% in test [8], 17.1% in test [9] and -3.33% in [10].

As for `CCc1cc(C(=O)N2CCCC2c2nc(C)c(F)c(O)n2)on1` (stereo not given), the Percent Effect was 1.86% in test [1]; 17.3% in test [2]; -9.03% in test [3]; 0.197% in test [4]; -3.54% in test [5]; 16.1% in test [6]. In addition, the Percent Effect in test [7] is 26.2%; in [8], 3.17%; in [9] it was 10%; in test [10], -19.6%.

Take `COc1ccc(CN(C)CC(=O)NC2(C)CCS(=O)(=O)C2)cc1F` (stereo not given): the Percent Effect is 0.854% in test [1]; 0% in test [2]; 4.26% in test [3]; -5.42% in test [4]; 4.88% in test [5]; 2.8% in [6]. In addition, the Percent Effect is 17.4% in [7], -0.526% in test [8], 0% in test [9] and -1.6% in [10].

For the compound `CNC(=O)C1CCC(NC(=O)N(C)Cc2c(C)noc2C)CC1` (stereo not given), the Percent Effect in [1] is -5.49%; in [2], 10.3%; in test [3], -15.1%; in [4] it was 11%; in [5], -3.28%; in test [6] it was 1.96%. Moreover, the Percent Effect turned out to be 2.07% in test [7], 6.22% in test [8], 18.1% in test [9] and 96.3% in test [10].

With `O=C(c1ccco1)N1C[C@H]2CCCN(Cc3cccs3)[C@H]2C1`, the Percent Effect in [1] was -3.68%; in test [2] it was 14.3%; in [3] it was -9.29%; in [4] it was -4.58%; in test [5], -2.02%; in [6] it was 15.1%. The Percent Effect in test [7] is 28.2%; in test [8] it was 3.68%; in [9] it was 7.69%; in test [10] it was -4.26%.

Take `Cc1ccsc1CN(C)Cc1nc2c(cnn2C)c(=O)[nH]1`: the Percent Effect in [1] is 0.7%; in test [2] it was 15.4%; in test [3], -7.51%; in test [4] it was 0.845%; in test [5], 2.05%; in test [6], 10.7%. For the same compound, the Percent Effect is 27.3% in [7], 7.18% in test [8], 18.1% in test [9] and -3.14% in [10].
